From PubChem BioAssay
AMA1 RON2 block: qHTS for Inhibitors of AMA1-RON; Towards Development of Antimalarial Drug Lead: Primary Screen | Plasmodium falciparum AMA1 (3D7) - RON2 peptide interaction | AlphaScreen AMA1-biotinylated RON2 peptide binding | Potency, µM (doses to about 58.2 µM), usual class: inhibitors | 0.2% of 360,000 active | AID 720542, 2013; note: nearly all actives have a fitted effect of over 45% in size
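AMA1 (3D7) with his tag at 25 nM final met compounds first, then biotinylated RON2 peptide at 25 nM; detection used donor plus acceptor beads, 10 µg/mL apiece, read by AlphaScreen after 30 min at room temperature.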
Pf growth 48h: Primary qHTS for delayed death inhibitors of the malarial parasite plastid, 48 hour incubation; P. falciparum luciferase growth in erythrocytes, 48 h; Potency, µM (titrated, usually from 28.7 µM), usual class: inhibitors; 5.9% of 310,000 active
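Here the parasites carry a stable luciferase gene and grow inside erythrocytes in Albumax-based RPMI medium with compound for one erythrocytic cycle. Activity is scored as loss of luminescent signal.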
Pf growth 96h: Primary qHTS for delayed death inhibitors of the malarial parasite plastid, 96 hour incubation. P. falciparum luciferase reporter growth, 96 h. Potency, µM (top dose mostly 28.7 µM), usual class: inhibitors. 6.9% of 320,000 active
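Infected RBCs, 2% Hct / 0.05% parasitemia final; luciferase-reporter P. falciparum; cpd 96 h, 37 C, 5% CO2; luciferase detection reagent; luminescence.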
SARS PLpro yeast: qHTS of Yeast-based Assay for SARS-CoV PLP. S. cerevisiae expressing SARS-CoV PLpro, growth rescue. Potency, µM (doses to about 32.9 µM), most hits filed as activators. 0.19% of 330,000 active. AID 485353, 2010; calls by dose curve; note: nearly all actives have a fitted effect of over 55% in size
Cycloheximide cs: Cycloheximide Counterscreen for Small Molecule Inhibitors of Shiga Toxin; cell reporter, cycloheximide protein synthesis inhibition counterscreen; max response, %; 12% of 300,000 active; in the data active = max response mostly above about 13%, no sharp cut-off; inactive = mostly below about 14%; note: read at 38.3 µM for the half of the compounds with a filed dose
Shiga inhibitor: A qHTS for Small Molecule Inhibitors of Shiga Toxin; 9.2% of 290,000 active; inhibition, % at 38.7 µM; Vero cells, Shiga toxin protein synthesis inhibition reporter; in the data active = inhibition mostly above about 28%, no sharp cut-off; inactive = mostly below about 43%
Of the large screens only hits and unclear results are named; the others gave an inactive call. Only some compounds are listed: those with a hit (about 19% of all), similar ones and a draw of the others. Unless noted, calls come from the whole dose curve; as a rule, active = well fitted curve in the direction sought with a large enough effect; inconclusive = small, poorly fitted or top-dose-only effect, or another doubt; inactive = no such curve, though single readings can be large; an effect the other way counts as inactive or inconclusive.

CC(=O)c1ccc(OC(=O)Oc2ccc(C(C)=O)cc2)cc1	none (no result: Pf growth 48h, Pf growth 96h, SARS PLpro yeast, Cycloheximide cs, Shiga inhibitor)
O=C(NCc1ccccc1F)C1CCCN(S(=O)(=O)N2CCOCC2)C1 (centres undefined)	none
Cc1ccnc(NC(=O)Nc2cccc(F)c2)c1	Pf growth 96h 7.4µM, Cycloheximide cs 41, Shiga inhibitor 73
Cc1ccccc1CN1CCC(CNC(=O)C2CCCN(c3ncnc4c3nc3n4CCCCC3)C2)CC1 (centres undefined)	Pf growth 48h 12µM, Pf growth 96h 6.6µM
Cc1cc(NC(=O)c2cc(-c3cccc(OCC(C)C)c3)nc3ccccc23)no1	Pf growth 48h inconclusive, Pf growth 96h 2.33µM
NC(N)=NC(=O)c1nc(Cl)c(N)nc1N	Pf growth 48h 3.79µM, Pf growth 96h inconclusive
CCCCOc1ccc(Cl)cc1CSc1nnc(CC)n1N	Pf growth 48h inconclusive
O=C(N/N=C/c1c[nH]c2ccccc12)c1ccc(O)c(O)c1	Cycloheximide cs 24, Shiga inhibitor 64
COc1cc(C(=O)Nc2cc(-c3ccccc3)[nH]n2)cc(OC)c1OC	Pf growth 48h 12µM
COc1ccc(NC(=O)C2CCN(S(=O)(=O)c3c(C)noc3/C=C/N(C)C)CC2)cc1	Pf growth 48h inconclusive
Nc1ccc(S(=O)(=O)NNC(=O)C(=O)NNc2ccccn2)cc1	none
CCOC(=O)C1CCCN(C(=O)c2cc3nc(-c4cccc(OC)c4)cc(C(F)(F)F)n3n2)C1 (centres undefined)	Pf growth 48h 12µM (no result: Pf growth 96h)
COc1cc(C(=O)Nc2ccc(NC(=O)c3ccccc3Cl)nc2)cc(OC)c1OC	Pf growth 48h 9.3µM
COCc1cccc(-c2csc(C(C)(O)c3ccc(OC)cc3)n2)c1 (centres undefined)	none (no result: Pf growth 48h, Pf growth 96h, SARS PLpro yeast, Cycloheximide cs, Shiga inhibitor)
O=c1c(/C=N/N2CCOCC2)c(C(F)(F)F)[nH]n1-c1ccccc1	Pf growth 48h inconclusive
COCCCN(C(=S)Nc1ccc(C)cc1Cl)C(C)c1ccncc1 (centres undefined)	Pf growth 96h inconclusive, SARS PLpro yeast inconclusive
O=C(CCNc1ccccc1)c1ccc2c(c1)OCO2	Cycloheximide cs 63, Shiga inhibitor 71
COc1ccc(N/C=C(\C#N)S(=O)(=O)c2ccc(Cl)cc2)c(OC)c1	none
CCOc1ccc(NC(=O)CN(C)C2=NS(=O)(=O)c3ccccc32)cc1	none (no result: Pf growth 48h, Pf growth 96h, SARS PLpro yeast, Cycloheximide cs, Shiga inhibitor)
CCN(CC)S(=O)(=O)c1csc(C(=O)Nc2ccccn2)c1	Cycloheximide cs 21.6, Shiga inhibitor active
CCCNC(=O)c1ccc(N2CCC3(CC2)CC(c2ccccc2)=NO3)c(NC(=O)c2ccccc2)c1	Pf growth 48h inconclusive, Pf growth 96h 5.9µM
Cc1occc1C(=O)Nc1ccc(OCc2ccccc2)cc1	none
O=C(c1ccc(C(F)(F)F)cc1)C1CCCN(C(=O)CCc2cnccn2)C1 (centres undefined)	none
Cc1cccc2sc(NC(=O)C3CSC4(C)CCC(=O)N34)nc12 (centres undefined)	none
COc1ccc(N2C(=O)c3ccccc3NC2c2ccc(OC)c(CSc3ccccn3)c2)cc1 (centres undefined)	Cycloheximide cs 56
CCc1[nH]nc(C(=O)N/N=C/c2ccncc2)c1C	Cycloheximide cs 24, Shiga inhibitor 50
COC(=O)[C@@]1(C(C)C)N=C(c2cc(OC)c(OC)c(OC)c2)[C@]2(O1)C(=O)N(Cc1ccc(OC)cc1)c1ccc(Br)cc12	none (no result: Pf growth 48h, Pf growth 96h, SARS PLpro yeast, Cycloheximide cs, Shiga inhibitor)
CCCN(CCC)C(=O)C1CCCN(S(=O)(=O)c2ccc3c(c2)oc(=O)n3C)C1 (centres undefined)	Pf growth 96h inconclusive
Cc1ccc(CSCC(=O)N(C)CC(=O)Nc2ccccc2C(F)(F)F)cc1	none (no result: Cycloheximide cs, Shiga inhibitor)
CCc1cc(C(=O)NC(C)C2CCCO2)cs1 (centres undefined)	SARS PLpro yeast inconclusive, Cycloheximide cs 39.7, Shiga inhibitor 61.7
Cc1nn(C)c(C)c1NC(=O)CN1CCC(O)(c2ccc3c(c2)OCO3)CC1	Pf growth 96h 10.4µM
CC(=O)Nc1cccc(C(=O)N/N=C/c2c[nH]c3ccccc23)c1	Pf growth 96h 2.3µM, Cycloheximide cs 13
COc1ccc(N2C(=O)c3ccccc3NC2c2ccc(OC)c(COc3ccccn3)c2)cc1 (centres undefined)	Cycloheximide cs 16
CC(C)(C)C(=O)Nc1ccc(C(=O)COC(=O)c2ccccn2)cc1	none (no result: Pf growth 48h, Pf growth 96h, Cycloheximide cs, Shiga inhibitor)
CCCCC(=O)Nc1ccc(C(=O)Nc2ccc(OC)cc2[N+](=O)[O-])cc1	Pf growth 96h 3.7µM
COc1cc(NC(=O)c2cc(OC)c(OC)c(OC)c2)c2ncccc2c1	none (no result: Pf growth 48h, Pf growth 96h, SARS PLpro yeast, Cycloheximide cs, Shiga inhibitor)
COC(=O)CN(C#N)c1nc(N(C)C)nc(N(C)C)n1	Pf growth 96h 4.15µM
CNC(=O)NC(=O)CSc1nnc(-c2ccco2)n1Cc1ccccc1	none
CCOC(=S)N/C(=N\S(=O)(=O)c1ccc(C)cc1)c1ccccc1	none
Cc1cc(NS(=O)(=O)c2ccc(NC(=O)c3ccc([N+](=O)[O-])cc3)cc2)nc(C)n1	none (no result: Pf growth 48h, Pf growth 96h, SARS PLpro yeast, Cycloheximide cs, Shiga inhibitor)
Cc1cc(OCC(=O)N[C@@H](CSCc2ccccc2)C(=O)O)c2c(C)c(C)c(=O)oc2c1	Pf growth 48h inconclusive, Pf growth 96h 10µM
CCc1ccc2c(c1)cc(CN(C(=S)Nc1ccccc1C)C1CC1)c1nnnn12	Pf growth 48h 3.29µM, Pf growth 96h inconclusive
COc1ccc(NC(=O)Cn2c(=O)n(-c3ccc(CC(=O)NCc4ccco4)cc3)c(=O)c3ccccc32)cc1	none
Cc1ccc(OCCSc2nc(NC(C)C)nc(NC(C)C)n2)cc1	Pf growth 48h inconclusive, Pf growth 96h inconclusive
NC(N)=NC(=O)c1nc(Cl)c(N2CCCCCC2)nc1N	Pf growth 48h 4.65µM, Pf growth 96h 9.28µM (no result: SARS PLpro yeast, Cycloheximide cs, Shiga inhibitor)
COc1ccc2c(CCNC(=O)Nc3ccccc3)c[nH]c2c1	AMA1 RON2 block inconclusive, Pf growth 96h inconclusive
O=S(=O)(NC1CCCCC1N1CCN(c2cccc(Cl)c2)CC1)c1ccccc1 (centres undefined)	Pf growth 48h 15µM
COc1ccc(NC(=O)CSc2nnc(CCC(=O)Nc3ccc(C)c(Cl)c3)n2C)cc1	Pf growth 48h inconclusive
CCCCNc1nc2ccccc2n1CC(=O)Nc1c(C)cccc1CC	Pf growth 96h inconclusive
O=C(CN(Cc1ccc(F)cc1)C(=O)CCC(=O)Nc1ccccn1)NCCc1ccccc1	Pf growth 96h inconclusive
CC(NC(=O)/C=C/c1ccco1)c1nc2ccccc2n1Cc1cccc(Cl)c1 (centres undefined)	Pf growth 48h 13µM, Pf growth 96h inconclusive, Cycloheximide cs 54, Shiga inhibitor 67
CCN(CCNC(=O)Nc1ccc(Cl)cc1)c1ccccc1	Pf growth 48h inconclusive (no result: SARS PLpro yeast)
